In paper PMC8384837, “Expanding the binding specificity for RNA recognition by a PUF domain”:
Residue numbers refer to the chain shown, from its start.

How the values were obtained:
Test in all cases: yeast three-hybrid, YBZ-1, SC-Leu-His + 0.5 mM 3-AT, 4 days
Conditions in all cases: tags: N-Gal4 AD-HA kept; label: inside an RPR1-promoter hybrid RNA with tandem MS2 sites; ssRNA
[1] = target: PUM1 PUF domain R5-RSN (Homo sapiens, UniProt Q14671 828-1176, C1007R;R1008S;Q1011N)
In short: (§1)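 The interaction score is the log change in how often each variant appears, from input to selection. Frequencies came from PCR-amplified, Illumina-sequenced repeat regions of Pumilio-1 PUF domain libraries grown in strain YBZ-1 (LexA–MS2 coat fusion, HIS3 reporter) alongside matching RNA elements. Input plates were SC-Leu and selection plates were SC-Leu-His + 0.5 mM 3-AT, each for four days, and the log2 calculation used a pseudocount of 1 where a variant was absent.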

[2] = target: PUM1 PUF domain R5-RAI (Homo sapiens, UniProt Q14671 828-1176, C1007R;R1008A;Q1011I)
In short: as §1

[3] = target: PUM1 PUF domain R8-KHF (Homo sapiens, UniProt Q14671 828-1176, N1122K;Y1123H;Q1126F)
In short: as §1

[4] = target: T1, PUM1 PUF domain R6-RYG (Homo sapiens, UniProt Q14671 828-1176, N1043R;Q1047G)
T1 sequence: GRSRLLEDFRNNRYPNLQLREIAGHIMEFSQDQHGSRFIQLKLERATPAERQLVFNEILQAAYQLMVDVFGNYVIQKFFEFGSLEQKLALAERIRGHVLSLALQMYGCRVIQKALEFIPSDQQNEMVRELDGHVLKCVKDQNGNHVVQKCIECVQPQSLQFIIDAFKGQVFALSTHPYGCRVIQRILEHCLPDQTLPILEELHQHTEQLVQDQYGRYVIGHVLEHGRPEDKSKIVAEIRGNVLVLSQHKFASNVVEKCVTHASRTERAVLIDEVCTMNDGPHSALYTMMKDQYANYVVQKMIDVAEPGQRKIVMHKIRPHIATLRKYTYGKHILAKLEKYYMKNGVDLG
In short: as §1

[5] = target: T2, PUM1 PUF domain R6-AWV (Homo sapiens, UniProt Q14671 828-1176, N1043A;Y1044W;Q1047V)
T2 sequence: T1 sequence with R216A, Y217W, G220V
In short: as §1

[6] = target: T3, PUM1 PUF domain R1-QFR R2-VFQ R6-SWD (Homo sapiens, UniProt Q14671 828-1176, S863Q;R864F;Q867R;N899V;Y900F;N1043S;Y1044W;Q1047D)
T3 sequence: T1 sequence with S36Q, R37F, Q40R, N72V, Y73F, R216S, Y217W, G220D
In short: as §1

[7] = target: PUM1 PUF domain R4-GHW (Homo sapiens, UniProt Q14671 828-1176, N971G;Q975W)
In short: as §1

[8] = target: PUM1 PUF domain R4-CMN (Homo sapiens, UniProt Q14671 828-1176, N971C;H972M;Q975N)
In short: as §1

[9] = target: PUM1 PUF domain R8-RRY (Homo sapiens, UniProt Q14671 828-1176, N1122R;Y1123R;Q1126Y)
In short: as §1

[10] = target: PUM1 PUF domain R4-WGV (Homo sapiens, UniProt Q14671 828-1176, N971W;H972G;Q975V)
In short: as §1

[11] = target: T4, PUM1 PUF domain R6-DWG (Homo sapiens, UniProt Q14671 828-1176, N1043D;Y1044W;Q1047G)
T4 sequence: T1 sequence with R216D, Y217W
In short: as §1

[12] = target: T5, PUM1 PUF domain R6-LFC (Homo sapiens, UniProt Q14671 828-1176, N1043L;Y1044F;Q1047C)
T5 sequence: T1 sequence with R216L, Y217F, G220C
In short: as §1

[13] = target: PUM1 PUF domain R8-KYP (Homo sapiens, UniProt Q14671 828-1176, N1122K;Q1126P)
In short: as §1

[14] = target: PUM1 PUF domain R4-RGY (Homo sapiens, UniProt Q14671 828-1176, N971R;H972G;Q975Y)
In short: as §1

[15] = target: PUM1 PUF domain R3-DNE (Homo sapiens, UniProt Q14671 828-1176, C935D;R936N;Q939E)
In short: as §1

[16] = target: PUM1 PUF domain R3-YRG (Homo sapiens, UniProt Q14671 828-1176, C935Y;Q939G)
In short: as §1

Chain of PUM1 PUF domain R3-YRG (Q14671 828-1176 C935Y/Q939G): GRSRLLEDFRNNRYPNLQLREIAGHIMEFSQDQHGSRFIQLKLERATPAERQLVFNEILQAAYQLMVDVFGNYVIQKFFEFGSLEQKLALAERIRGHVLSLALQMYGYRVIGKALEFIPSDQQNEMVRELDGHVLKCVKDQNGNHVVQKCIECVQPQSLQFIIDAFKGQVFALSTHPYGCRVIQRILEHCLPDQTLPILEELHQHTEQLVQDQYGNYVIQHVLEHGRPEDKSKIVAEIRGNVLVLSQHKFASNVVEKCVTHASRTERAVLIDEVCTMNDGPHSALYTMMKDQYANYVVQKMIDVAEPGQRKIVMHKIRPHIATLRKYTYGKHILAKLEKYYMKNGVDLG
Chain of PUM1 PUF domain R3-DNE (Q14671 828-1176 C935D/R936N/Q939E): as the sequence (Q14671 828-1176 C935Y/Q939G) above, with Y108D, R109N, G112E counted along it
Chain of PUM1 PUF domain R5-RAI (Q14671 828-1176 C1007R/R1008A/Q1011I): as the sequence (Q14671 828-1176 C935Y/Q939G) above, with Y108C, G112Q, C180R, R181A, Q184I counted along it

What does the source list for “GGCUAGAACUAGUGGAUCCCCCGGCGCCCGGCGGCUCGAGCCCGGGUAAGUGUUAAUAGUCUGCAUGCCGCCGGGCGCCAUGCCUGCAGGUCGACUCUAGAAAACAUG”?
binding signal [1]: 3.26 log2 enrichment (interaction score); binding signal [2]: 2.49 log2 enrichment (interaction score)

Which binding signal [3] does the source give for “GGCUAGAACUAGUGGAUCCCCCGGCGCCCGGCGGCUCGAGCCCGGGUAAGGGUAAAUAGUCUGCAUGCCGCCGGGCGCCAUGCCUGCAGGUCGACUCUAGAAAACAUG” here?
Its binding signal is 2.25 log2 enrichment (interaction score).

With “GGCUAGAACUAGUGGAUCCCCCGGCGCCCGGCGGCUCGAGCCCGGGUAAGUGAAAAUAGUCUGCAUGCCGCCGGGCGCCAUGCCUGCAGGUCGACUCUAGAAAACAUG” as the sequence, how does the binding signal [4] read?
Its binding signal is 0.78 log2 enrichment (interaction score).

What about the binding signal [5] of the same sequence?
The binding signal was 2.78 log2 enrichment (interaction score).

For “GGCUAGAACUAGUGGAUCCCCCGGCGCCCGGCGGCUCGAGCCCGGGUAAGUGGAAAACGUCUGCAUGCCGCCGGGCGCCAUGCCUGCAGGUCGACUCUAGAAAACAUG”, which binding signal [6] is on record?
Its binding signal is 5 log2 enrichment (interaction score).

How did the binding signal [7] turn out when “GGCUAGAACUAGUGGAUCCCCCGGCGCCCGGCGGCUCGAGCCCGGGUAAGUGUAAAUAGUCUGCAUGCCGCCGGGCGCCAUGCCUGCAGGUCGACUCUAGAAAACAUG” was run?
Its binding signal is 5.62 log2 enrichment (interaction score).

And the binding signal [8]?
The binding signal was 3.59 log2 enrichment (interaction score).

What about the binding signal [4] of the same sequence?
Its binding signal is 2.84 log2 enrichment (interaction score).

And the binding signal [9]?
The binding signal was 0.87 log2 enrichment (interaction score).

What about the binding signal [10] of the same sequence?
The binding signal was 3.11 log2 enrichment (interaction score).

What about the binding signal [11] of the same sequence?
The binding signal was 4.07 log2 enrichment (interaction score).

And the binding signal [12]?
The binding signal was 3.09 log2 enrichment (interaction score).

What about the binding signal [1] of the same sequence?
The binding signal was 0.8 log2 enrichment (interaction score).

And the binding signal [13]?
The binding signal was 4.91 log2 enrichment (interaction score).

What about the binding signal [14] of the same sequence?
The binding signal was 5.07 log2 enrichment (interaction score).

How did the binding signal [9] turn out when “GGCUAGAACUAGUGGAUCCCCCGGCGCCCGGCGGCUCGAGCCCGGGUAAGCGUAAAUAGUCUGCAUGCCGCCGGGCGCCAUGCCUGCAGGUCGACUCUAGAAAACAUG” was run?
Its binding signal is 2.72 log2 enrichment (interaction score).

With “GGCUAGAACUAGUGGAUCCCCCGGCGCCCGGCGGCUCGAGCCCGGGUAAGUGUAAGUAGUCUGCAUGCCGCCGGGCGCCAUGCCUGCAGGUCGACUCUAGAAAACAUG” as the sequence, how does the binding signal [15] read?
The binding signal was 3.35 log2 enrichment (interaction score).

And the binding signal [16]?
Its binding signal is 3.84 log2 enrichment (interaction score).
